What all share (details): mRNA level, 48 h; actives raise or lower the signal
Read-out in experiment [1]: ABC Transporter (ABCB11), ABCB11 (gene 8647)
Briefly: LTEA_HepaRG_ABCB11: Life Technologies and Expression Analysis (LTEA) Assay for ABC Transporter (ABCB11) using HepaRG (AID 2283463). In short, it runs like this:
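HepaRG, 48 h exposure, 8-pt half-log CRC top 100 uM, 0.5% DMSO vehicle, duplicates. Readout: TaqMan qRT-PCR of ABCB11 mRNA, housekeeping-normalized (ACTB/GAPDH/POLR2A). Bidirectional fit vs DMSO baseline.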

Read-out in experiment [2]: Broad substrate specificity ATP-binding cassette transporter ABCG2 (Homo sapiens) (UniProt Q9UNQ0)
Briefly: LTEA_HepaRG_ABCG2: Life Technologies and Expression Analysis (LTEA) Assay for ABC Transporter (ABCG2) using HepaRG (AID 2283465). In short, it runs like this:
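HepaRG, 48 h exposure, 8-pt half-log series from 100 uM, 0.5% DMSO vehicle, duplicates. Readout: ABCG2 transcript by qRT-PCR (Fluidigm array), housekeeping-normalized; bidirectional curve fit relative to DMSO baseline.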

Read-out in experiment [3]: ATP-citrate lyase (ACLY), ACLY (gene 47)
Briefly: LTEA_HepaRG_ACLY: Life Technologies and Expression Analysis (LTEA) Assay for ATP-citrate lyase (ACLY) using HepaRG (AID 2283466). In short, it runs like this:
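qRT-PCR readout of ACLY transcript after 48 h chemical treatment of HepaRG cells; expression normalized to three housekeeping genes. Eight-point half-log series, highest 100 uM, 0.5% DMSO vehicle. Gain or loss fitted against DMSO baseline.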

Read-out in experiment [4]: Peroxisomal acyl-coenzyme A oxidase 1 (ACOX1) gene, ACOX1 (gene 51)
Briefly: LTEA_HepaRG_ACOX1: Life Technologies and Expression Analysis (LTEA) Assay for Peroxisomal acyl-coenzyme A oxidase 1 (ACOX1) gene using HepaRG (AID 2283467). In short, it runs like this: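 HepaRG, 48 h chemical exposure, 8-pt half-log series from 100 uM top, 0.5% DMSO vehicle, duplicates. Readout: ACOX1 mRNA by Fluidigm qRT-PCR, housekeeping-normalized; bidirectional fit vs DMSO baseline.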

Read-out in experiment [5]: Alkaline Phosphatase, Placental (ALPP) gene, ALPP (gene 250)
Briefly: LTEA_HepaRG_ALPP: Life Technologies and Expression Analysis (LTEA) Assay for Alkaline Phosphatase, Placental (ALPP) gene using HepaRG (AID 2283468). In short, it runs like this:
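Differentiated human HepaRG cells were plated and cultured 48 h, then exposed in duplicate for 48 h in serum-free induction medium to eight half-log concentrations from 100 uM in 0.5% DMSO. ALPP mRNA was measured by TaqMan qRT-PCR, normalized to ACTB, GAPDH, POLR2A.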

Read-out in experiment [6]: Bcl-2 (BAD) gene, BAD (gene 572)
Briefly: LTEA_HepaRG_BAD: Life Technologies and Expression Analysis (LTEA) Assay for Bcl-2 (BAD) gene using HepaRG (AID 2283469). In short, it runs like this: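 HepaRG, 48 h exposure, 8-pt half-log curve from 100 uM in 0.5% DMSO, duplicates. Readout: TaqMan qRT-PCR for BAD mRNA, housekeeping-normalised (ACTB/GAPDH/POLR2A); gain or loss fitted against DMSO baseline.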

Read-out in experiment [7]: Bcl-2 (BAX) gene, BAX (gene 581)
Briefly: LTEA_HepaRG_BAX: Life Technologies and Expression Analysis (LTEA) Assay for Bcl-2 (BAX) gene using HepaRG (AID 2283470). In short, it runs like this: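 Gene expression measured by Fluidigm qRT-PCR with three housekeeping genes for normalisation. HepaRG cells, plated 48 h beforehand, treated 48 h at up to 100 uM (8-point, half-log) in 0.5% DMSO. Bidirectional fitting versus DMSO.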

Read-out in experiment [8]: adenosine kinase (ADK) gene, ADK (gene 132)
Briefly: LTEA_HepaRG_ADK: Life Technologies and Expression Analysis (LTEA) Assay for adenosine kinase (ADK) gene using HepaRG (AID 2283471). In short, it runs like this: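 HepaRG (human liver), 48 h chemical exposure, 8-pt half-log series, top 100 uM, 0.5% DMSO vehicle. Readout: ADK mRNA by qRT-PCR vs housekeeping genes; bidirectional curve fit relative to DMSO baseline.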

Read-out in experiment [9]: Alpha-fetoprotein (AFP) gene, AFP (gene 174)
Briefly: LTEA_HepaRG_AFP: Life Technologies and Expression Analysis (LTEA) Assay for Alpha-fetoprotein (AFP) gene using HepaRG (AID 2283472). In short, it runs like this: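 AFP transcript measured by TaqMan qRT-PCR with three housekeeping genes for normalization, after 48 h chemical treatment of HepaRG cells (top 100 uM, half-log steps, 0.5% DMSO). Gain or loss fitted against vehicle.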

Read-out in the next experiment: BCL2L11 (gene 10018)
Briefly: LTEA_HepaRG_BCL2L11: Life Technologies and Expression Analysis (LTEA) Assay for Bcl-2 (BCL2L11) gene using HepaRG (AID 2283473). In short, it runs like this: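 Differentiated human HepaRG cells in serum-free induction medium were exposed in duplicate for 48 h to eight concentrations (top 100 uM, half-log steps, 0.5% DMSO). BCL2L11 mRNA was quantified by TaqMan qRT-PCR, normalized to ACTB/GAPDH/POLR2A, bidirectional fit versus DMSO.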

Read-out in experiment [10]: Apolipoprotein A-V (APOA5) gene, APOA5 (gene 116519)
Briefly: LTEA_HepaRG_APOA5: Life Technologies and Expression Analysis (LTEA) Assay for Apolipoprotein A-V (APOA5) gene using HepaRG (AID 2283474). In short, it runs like this:
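Differentiated human HepaRG cells were exposed in duplicate for 48 h to eight half-log concentrations from 100 uM in 0.5% DMSO. APOA5 mRNA was quantified by TaqMan qRT-PCR, normalized to ACTB, GAPDH and POLR2A, and fitted bidirectionally against DMSO.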

Read-out in experiment [11]: Apoptosis regulator Bcl-2 (Homo sapiens) (UniProt P10415)
Briefly: LTEA_HepaRG_BCL2: Life Technologies and Expression Analysis (LTEA) Assay for Bcl-2 gene using HepaRG (AID 2283475). In short, it runs like this:
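qRT-PCR of BCL2 transcript, normalized to three housekeeping genes (ACTB, GAPDH, POLR2A), after 48 h chemical exposure of HepaRG cells; concentrations top 100 uM with half-log dilutions, 0.5% DMSO vehicle, duplicates; changes up or down fitted relative to vehicle.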

Read-out in experiment [12]: Bcl-2 (BID) gene, BID (gene 637)
Briefly: LTEA_HepaRG_BID: Life Technologies and Expression Analysis (LTEA) Assay for Bcl-2 (BID) gene using HepaRG (AID 2283476). In short, it runs like this: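 Duplicate 48 h treatments of HepaRG cells in serum-free induction medium spanned 100 uM downward in half-log steps, 0.5% DMSO. Transcript change quantified by qRT-PCR against three housekeeping genes, fitted up or down versus DMSO.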

Read-out in another experiment: Caspase-3 (Homo sapiens) (UniProt P42574)
Briefly: LTEA_HepaRG_CASP3: Life Technologies and Expression Analysis (LTEA) Assay for cysteine-aspartic acid protease (CASP3) using HepaRG (AID 2283477). In short, it runs like this:
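Differentiated human HepaRG cells in serum-free induction medium were exposed 48 h to 8-point half-log concentrations from 100 uM (0.5% DMSO vehicle). CASP3 mRNA was measured by qRT-PCR, normalised to ACTB, GAPDH and POLR2A, with bidirectional fitting against DMSO.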

Read-out in experiment [13]: Cytochrome P450 (CYP24A1), CYP24A1 (gene 1591)
Briefly: LTEA_HepaRG_CYP24A1: Life Technologies and Expression Analysis (LTEA) Assay for Cytochrome P450 (CYP24A1) using HepaRG (AID 2283478). In short, it runs like this: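 Differentiated HepaRG cells, pre-cultured 48 h, were exposed in duplicate for 48 h in serum-free induction medium to 8 half-log concentrations (top 100 uM, 0.5% DMSO). CYP24A1 mRNA was quantified by TaqMan qRT-PCR, normalized to ACTB/GAPDH/POLR2A, fitted bidirectionally versus DMSO.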

Read-out in experiment [14]: Cytochrome P450 (CYP1A2), CYP1A2 (gene 1544)
Briefly: LTEA_HepaRG_CYP1A2: Life Technologies and Expression Analysis (LTEA) Assay for Cytochrome P450 (CYP1A2) using HepaRG (AID 2283479). In short, it runs like this: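 Differentiated human HepaRG cells in serum-free induction medium were exposed in duplicate for 48 h to 8-point half-log concentrations up to 100 uM in 0.5% DMSO. CYP1A2 mRNA measured by qRT-PCR, normalized to ACTB, GAPDH, POLR2A; bidirectional fit vs DMSO.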

Read-out in experiment [15]: cysteine-aspartic acid protease (CASP8), CASP8 (gene 841)
Briefly: LTEA_HepaRG_CASP8: Life Technologies and Expression Analysis (LTEA) Assay for cysteine-aspartic acid protease (CASP8) using HepaRG (AID 2283480). In short, it runs like this: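 qRT-PCR readout of CASP8 mRNA, normalized to three housekeeping genes, after 48 h chemical exposure of HepaRG cells; 8-point half-log series, top 100 uM, 0.5% DMSO vehicle. Bidirectional curve fitting against DMSO baseline.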

Read-out in experiment [16]: Cytochrome P450 (CYP2B6), CYP2B6 (gene 1555)
Briefly: LTEA_HepaRG_CYP2B6: Life Technologies and Expression Analysis (LTEA) Assay for Cytochrome P450 (CYP2B6) using HepaRG (AID 2283481). In short, it runs like this:
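Differentiated HepaRG cells, serum-free induction medium, exposed 48 h in duplicate to 8-point half-log concentrations from 100 uM in 0.5% DMSO. CYP2B6 mRNA by qRT-PCR, normalized to ACTB, GAPDH, POLR2A; bidirectional fit versus DMSO.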

Read-out in experiment [17]: Cytochrome P450 2C19 (Homo sapiens) (UniProt P33261)
Briefly: LTEA_HepaRG_CYP2C19: Life Technologies and Expression Analysis (LTEA) Assay for CYP2C19 using HepaRG (AID 2283482). In short, it runs like this:
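Differentiated human HepaRG cells were exposed for 48 h in serum-free induction medium to 8 concentrations (top 100 uM, half-log steps, 0.5% DMSO). CYP2C19 mRNA was measured by qRT-PCR, normalized to ACTB/GAPDH/POLR2A, and fitted bidirectionally against DMSO.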

Read-out in experiment [18]: ABC Transporter (ABCC2), ABCC2 (gene 1244)
Briefly: LTEA_HepaRG_ABCC2: Life Technologies and Expression Analysis (LTEA) Assay for ABC Transporter (ABCC2) using HepaRG (AID 2283464). In short, it runs like this:
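HepaRG cells were plated 48 h, switched to serum-free induction medium, then exposed in duplicate for 48 h to 8 concentrations (top 100 uM, half-log steps, 0.5% DMSO). ABCC2 mRNA was measured by qRT-PCR normalized to ACTB/GAPDH/POLR2A; bidirectional fitting versus DMSO.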

Molecules are shown by their SMILES. Activity calls are given as the source filed them. How the source made its calls: active means hit-call score of the fitted dose curve at least 0.9, where 1 is the maximum; inactive means score below 0.9.

Apoptosis regulator Bcl-2 (Homo sapiens), sequence (P10415 whole entry, looked up): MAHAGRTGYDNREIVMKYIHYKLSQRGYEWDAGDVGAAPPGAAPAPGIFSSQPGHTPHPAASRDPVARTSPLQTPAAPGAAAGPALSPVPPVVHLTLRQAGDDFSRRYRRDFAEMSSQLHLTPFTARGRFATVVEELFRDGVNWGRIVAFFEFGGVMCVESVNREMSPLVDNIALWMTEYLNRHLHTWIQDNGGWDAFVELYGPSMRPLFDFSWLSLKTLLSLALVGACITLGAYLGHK
Broad substrate specificity ATP-binding cassette transporter ABCG2 (Homo sapiens), sequence (Q9UNQ0 whole entry, looked up): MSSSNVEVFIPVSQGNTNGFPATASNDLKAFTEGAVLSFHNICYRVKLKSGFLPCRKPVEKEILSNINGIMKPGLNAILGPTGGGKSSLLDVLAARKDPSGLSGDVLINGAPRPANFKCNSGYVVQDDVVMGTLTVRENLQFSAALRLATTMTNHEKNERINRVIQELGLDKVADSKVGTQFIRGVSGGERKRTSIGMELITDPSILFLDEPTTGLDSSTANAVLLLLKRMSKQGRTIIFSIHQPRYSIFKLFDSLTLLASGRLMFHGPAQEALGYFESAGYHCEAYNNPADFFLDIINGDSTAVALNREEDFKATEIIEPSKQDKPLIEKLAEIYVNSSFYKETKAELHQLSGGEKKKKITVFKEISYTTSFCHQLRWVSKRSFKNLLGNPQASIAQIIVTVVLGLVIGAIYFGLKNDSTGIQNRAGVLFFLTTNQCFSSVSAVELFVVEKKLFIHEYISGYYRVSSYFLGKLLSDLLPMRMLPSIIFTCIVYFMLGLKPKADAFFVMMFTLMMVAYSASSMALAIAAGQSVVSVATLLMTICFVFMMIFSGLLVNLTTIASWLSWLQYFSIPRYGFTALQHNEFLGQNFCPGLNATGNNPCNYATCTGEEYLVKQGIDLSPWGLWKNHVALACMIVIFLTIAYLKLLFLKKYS
Cytochrome P450 2C19 (Homo sapiens), sequence (P33261 whole entry, looked up): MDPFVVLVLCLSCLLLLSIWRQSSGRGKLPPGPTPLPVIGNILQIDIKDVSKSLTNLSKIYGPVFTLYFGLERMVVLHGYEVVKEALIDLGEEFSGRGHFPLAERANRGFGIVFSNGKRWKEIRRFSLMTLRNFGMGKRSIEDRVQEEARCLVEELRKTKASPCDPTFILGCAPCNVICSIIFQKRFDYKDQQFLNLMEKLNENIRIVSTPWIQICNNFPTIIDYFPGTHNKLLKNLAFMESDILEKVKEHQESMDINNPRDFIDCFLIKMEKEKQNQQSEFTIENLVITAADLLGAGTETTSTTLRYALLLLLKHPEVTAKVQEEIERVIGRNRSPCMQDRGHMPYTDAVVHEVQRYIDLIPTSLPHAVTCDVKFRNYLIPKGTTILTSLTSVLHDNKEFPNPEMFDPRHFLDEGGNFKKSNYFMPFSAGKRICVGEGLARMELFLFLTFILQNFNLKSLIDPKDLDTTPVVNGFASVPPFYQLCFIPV
Caspase-3 (Homo sapiens), sequence (P42574 whole entry, looked up): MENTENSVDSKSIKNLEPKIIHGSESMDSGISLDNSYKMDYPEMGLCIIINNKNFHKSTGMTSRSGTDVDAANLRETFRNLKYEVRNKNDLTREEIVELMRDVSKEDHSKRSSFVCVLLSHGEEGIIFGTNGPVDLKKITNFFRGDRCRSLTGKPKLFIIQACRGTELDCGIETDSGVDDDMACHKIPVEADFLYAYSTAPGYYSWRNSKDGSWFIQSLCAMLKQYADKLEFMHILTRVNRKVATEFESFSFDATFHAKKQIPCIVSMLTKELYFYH

Regarding `Cc1ccc(N)cc1O`, the concentration at half-maximal activity (AC50) (commonly the midpoint of the concentration-response curve, whichever way the signal moves) in experiment [1] is 50 µM (active); in [14], 26.8 µM (active). For the same compound, the compound was classed as inactive in experiment [2], in experiment [3], in [4], in [5], in [6] and in experiment [7]. In addition, the result (in experiment [8]; in [9]; with BCL2L11 (gene 10018); in experiment [10]; in [11]; in [12]) was inactive. Further, the compound was classed as inactive (with Caspase-3 (Homo sapiens); in experiment [13]; in [15]; in experiment [16]; in [17]).

On to `NC(=O)NO`, for which the result in experiment [1], in experiment [18], in experiment [2], in [3], in experiment [4] and in experiment [5] was inactive. Also, the compound was called inactive (in experiment [6]; in experiment [7]; in experiment [8]; with BCL2L11 (gene 10018); in experiment [10]; in experiment [11]). Moreover, the call (in experiment [12]; in the experiment with Caspase-3 (Homo sapiens); in experiment [15]) was inactive.

With `C=CC(=C)CCC=C(C)C`, the call in experiment [1], in experiment [18], in experiment [2], in experiment [3], in [4] and in experiment [5] was inactive. Moreover, the compound was classed as inactive (in [6]; in experiment [7]; in experiment [8]; with BCL2L11 (gene 10018); in experiment [10]; in experiment [11]). Further, the result (in experiment [12]; with Caspase-3 (Homo sapiens); in experiment [13]; in experiment [15]; in [16]; in experiment [17]) was inactive. For the same compound, the half-maximal activity concentration (AC50) in experiment [14] is 27.2 µM (active).

For `CCCCCCCCCCCCCCCO`, the outcome in experiment [1], in [18], in [2], in experiment [3], in [4] and in [5] was inactive. The compound was called inactive (in [6]; in [8]; with BCL2L11 (gene 10018); in experiment [10]; in experiment [11]; in [12]). The result (in the experiment with Caspase-3 (Homo sapiens); in [13]; in [14]; in [16]; in experiment [17]) was inactive.

For the compound `COc1cccc(-c2ccc(/C=C\CN3CCCCCC3)cc2Cl)c1`, the AC50 is 69.3 µM (active) in experiment [1]; 75.4 µM (active) in [18]; 37.8 µM (active) in experiment [2]; 45.2 µM (active) in experiment [4]; 45.2 µM (active) in experiment [5]; 74.5 µM (active) in experiment [7]. Moreover, the AC50 in experiment [10] is 71.7 µM (active); in experiment [11], 67.4 µM (active); in experiment [14], 69.9 µM (active); in experiment [16], 77.3 µM (active); in experiment [17] it was 74.9 µM (active). Further, the compound was called inactive (in [3]; in experiment [6]; in experiment [8]; in the experiment with BCL2L11 (gene 10018); in experiment [12]; with Caspase-3 (Homo sapiens)). For the same compound, the compound was classed as inactive in [13].
